A selection: hits, their analogues and other compounds. The true share with any hit is near 10%.
FLuc inh: Photinus pyralis luciferase inhibition; Potency, µM (highest dose often 115 µM), most hits filed as inhibitors; AID 1347043; purified P. pyralis luciferase, luminescence, biochemical; hit rate 2.5% among 76,000; P08659; also: nearly all actives have a fitted effect of over 65% in size
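Purified P. pyralis luciferase (10nM final) in 50mM Tris acetate pH 7.5, 10mM Mg acetate, 0.01% Tween-20, 0.05% BSA with 10uM D-luciferin and 10uM ATP. Compounds titrated qHTS. Luminescence imaged on CCD.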
hNpr1 antagonist: antagonists of human natriuretic peptide receptor Npr1. P16066. HEK293 hNpr1 GloSensor cGMP, ANP-stimulated luminescence. Potency, µM (series often up to 46.3 µM), for inactives: at the top dose activity change, negative = inhibition, most hits filed as inhibitors. hit rate 1.6% among 76,000. AID 1347048; calls by dose curve; also: nearly all actives have a fitted effect of over 60% in size
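Compound pre-incubated 30 min at room temperature on GloSensor-loaded HEK293 cells stably carrying hNpr1 and the pGS-40F cGMP biosensor. Stimulation uses hNppA at 0.1 nM final; luminescence is taken at baseline and 20 min post-agonist.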
GPT2 inh: blocks human glutamate pyruvate transaminase 2; Q8TD30; Recombinant GPT2, coupled pyruvate oxidase/HRP Amplex Red fluorescence; Potency, µM (doses to about 57.7 µM), for inactives: at the top dose activity change, negative = inhibition, actives largely listed as inhibitors; hit rate 0.25% among 100,000; also: nearly all actives have a fitted effect of over 60% in size
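Inhibition is scored from Amplex Red fluorescence generated when pyruvate oxidase and HRP act on pyruvate released by GPT2. Reactions contain 10ng/uL enzyme, 250uM a-KG and 2mM L-alanine and run 30 min at room temperature.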
NIH3T3 tox: cytotoxic compounds in NIH 3T3 cells. NIH 3T3 viability, CellTiter-Glo ATP luminescence, 48-72 h. Potency, µM (series often up to 96.7 µM), for inactives: at the top dose activity change, negative = cytotoxicity, most hits filed as inhibitors. hit rate 4.3% among 94,000; also: nearly all actives have a fitted effect of over 55% in size
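Viability of NIH 3T3 cells after 48 or 72 hr compound treatment at 37 °C was assessed by CellTiter-Glo, with luminescence imaged following a 10 min room-temperature step.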
HEK cytotox: cytotoxic compounds in HEK 293 cells; HEK 293 viability, ATP luminescence (CellTiter-Glo), 48-72 h; Potency, µM (series often up to 115 µM), for inactives: top-dose activity change, negative = cytotoxicity, actives largely listed as inhibitors; hit rate 6.6% among 94,000; AID 1345083; also: nearly all actives have a fitted effect of over 60% in size
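Pintool-delivered compounds were incubated with HEK 293 cells (250 cells/well) at 37 degree Celsius for 48 or 72 hr. ATP-dependent luminescence (CellTiter-Glo) then reported remaining viable cells.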
An asterisk follows results filed as active; [ ] = another dose, or the depositor's remark. Unless noted, calls follow the shape of the dose curve; as a rule, active = well fitted curve in the direction sought with a large enough effect; inconclusive = small, poorly fitted or top-dose-only effect, or another doubt; inactive = no such curve, though single readings can be large; an effect the other way counts as inactive or inconclusive. % is scaled to controls: 0 for no effect and ±100 for the full control effect; potency is read from the fitted curve at half-maximal effect.

How did COC(=O)[C@@H]1Cc2ncn(Cc3ccc(OC)cc3)c2CN1Cc1ccc(F)cc1 do in these assays?
FLuc inh: inactive; hNpr1 antagonist: inconclusive; GPT2 inh: -24%[88.5 µM]; NIH3T3 tox: inconclusive; HEK cytotox: 63µM*

How did Cc1cccc(S(=O)(=O)N2CCN(C3CCN(Cc4ccccn4)C3=O)CC2)c1 (stereo not drawn) do in these assays?
FLuc inh: inactive; hNpr1 antagonist: -4%; GPT2 inh: inconclusive; NIH3T3 tox: -30%; HEK cytotox: -25%

Results for O=C(C[C@@H]1CCNC[C@@H]1Cc1cc(CN2CCOCC2)on1)NCCN1CCOCC1 ?
FLuc inh: inactive; hNpr1 antagonist: 7%; GPT2 inh: -13%; NIH3T3 tox: -4%; HEK cytotox: -3%

Results for Cc1cc(C)c(CNC(=O)c2nc(-c3cccc(F)c3)cc3c2ccn3C(C)C)c(=O)[nH]1 ?
FLuc inh: inactive; hNpr1 antagonist: -7%[70.6 µM]; GPT2 inh: 1%[88.5 µM]; NIH3T3 tox: inconclusive; HEK cytotox: 32µM*

Results for N#Cc1ccc(S(=O)(=O)N2CCC(Cc3nc(-c4cccnc4)n[nH]3)C2)cc1 (stereo not drawn) ?
FLuc inh: inactive; hNpr1 antagonist: -4%; GPT2 inh: inactive; NIH3T3 tox: -24%; HEK cytotox: inconclusive

What do the screens show for `O=C(N[C@@H]1CCN(C(=O)Cc2noc3ccccc23)C[C@H]1O)c1cccnc1`?
FLuc inh: inactive; hNpr1 antagonist: 5%; GPT2 inh: -17%; NIH3T3 tox: -1%; HEK cytotox: -4%

How did Cc1noc(C)c1CC(=O)NC1CCCc2c1[nH]c1c(Cl)cccc21 (stereo not drawn) do in these assays?
FLuc inh: inactive; hNpr1 antagonist: -11%; GPT2 inh: 4%; NIH3T3 tox: 20µM*; HEK cytotox: inconclusive

What do the screens show for `CCNC(=O)O[C@H]1C(=O)N(C)C2(CCN(C(=O)C(C)C)CC2)[C@@H]1C(=O)NC`?
NIH3T3 tox: inconclusive; HEK cytotox: -9%

Results for COCCNC(=O)Cc1c[nH]c2ncc(-c3ccccc3C)cc12 ?
FLuc inh: inactive; hNpr1 antagonist: -24%[70.6 µM]; GPT2 inh: -1%[88.5 µM]; NIH3T3 tox: inconclusive; HEK cytotox: inconclusive

How did COc1ccc(NC(=O)c2ccc3c(c2)N(C)C2CCCCCN2C3=O)cc1Cl (stereo not drawn) do in these assays?
FLuc inh: inactive; hNpr1 antagonist: -7%; GPT2 inh: inactive; NIH3T3 tox: 40µM*; HEK cytotox: 45µM*

How did COc1cc(SC)ccc1C(=O)N[C@H]1CCN2C(=O)[C@@H](CC(C)C)NC(=O)[C@@H]2C1 do in these assays?
FLuc inh: inactive; hNpr1 antagonist: -10%[70.6 µM]; GPT2 inh: inactive; NIH3T3 tox: -5%[138 µM]; HEK cytotox: inactive

What do the screens show for `CN1CCN(c2ccc(-c3noc([C@@H]4CCCN4C4CCCCC4)n3)cn2)CC1`?
FLuc inh: inactive; hNpr1 antagonist: 2%[70.6 µM]; GPT2 inh: inactive; NIH3T3 tox: 79µM*; HEK cytotox: 79µM*

Results for O=C(O)c1cccc(-c2ncccn2)c1 ?
GPT2 inh: -11%[88.5 µM]; NIH3T3 tox: 3%[174 µM]; HEK cytotox: 5%[230 µM]

What do the screens show for `c1ccc(CCCc2noc(-c3ccc(N4CCCNCC4)nc3)n2)cc1`?
FLuc inh: inconclusive; hNpr1 antagonist: 4%; GPT2 inh: -2%; NIH3T3 tox: inconclusive; HEK cytotox: 22µM*

Results for O=C(Nc1cccc(C(F)(F)F)c1)c1nc2c(o1)CCN(Cc1cnc[nH]1)CC2 ?
FLuc inh: 40µM*; hNpr1 antagonist: -9%[70.6 µM]; GPT2 inh: -28%[88.5 µM]; NIH3T3 tox: inconclusive; HEK cytotox: inconclusive

Assay outcomes deposited in PubChem BioAssay by National Center for Advancing Translational Sciences (NCATS).
